Here are results for five compounds from PubChem BioAssay (NCATS).

For assay [1], the target named is Lysosomal acid glucosylceramidase (Homo sapiens) (UniProt P04062). Kind of assay: Glucocerebrosidase-p2 (AID 348; in the data active means potency below about 10 µM; further: potency means the concentration at half of the fitted maximal effect). Particulars: purified GBA, blue fluorogenic substrate, 40 min. Put shortly:
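Compounds titrated from 0.6 nM upwards against 0.2 nM enzyme in pH 5.9 citric acid/KH2PO4, taurocholate, tween-20; blue fluorogenic substrate 80 uM, 40 min room temperature, stopped and read Ex 365/Em 440 for AC50.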

The nature of assay [2]: AP1 Signaling Pathway (AID 357; active means well fitted curve in either direction with a large enough effect, not every such curve was filed as active; further: on the % scale 0 is the no-effect control and ±100 the full control effect). Particulars: ME-180 AP-1-bla reporter, EGF-induced, beta-lactamase ratio, 5 h; at 7.69 µM (top of the series) unless noted. Put shortly: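 AP-1-bla ME-180 cells with beta-lactamase reporter under AP-1 response element, stimulated with EC50 EGF; compounds titrated, 5 hours at 37 degrees Celsius. CCF4 read at 460/530 nm ratio; positive and negative modulators judged by AC50.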

The target of assay [3] is Cytochrome P450 1A2 (Homo sapiens) (UniProt P05177). Nature of the assay: p450-cyp1a2 (AID 410; calls by dose curve; further: potency means the concentration at half of the fitted maximal effect). Put shortly:
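Luminescent readout of luciferin formed from Luciferin-ME by human CYP1A2; data normalized against complete inhibition by 57 uM furafylline. Enzyme 20nM, substrate 100uM at Km, 100mM KPO4 buffer, 60 min reaction at room temperature.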

Assay [4] can be described thus: NFAT Signaling Pathway (AID 444; active means well fitted curve in either direction with a large enough effect, not every such curve was filed as active;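 further: carbachol stimulus at about its EC50 of 1 µM final; on the % scale 0 is the no-effect control and ±100 the full control effect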). Particulars: Jurkat NFAT-bla M1, carbachol, beta-lactamase ratio, 5 h; at 7.69 µM (top of the series) unless noted. In a few lines: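 Read-out: CCF4 FRET ratio (460 nm/530 nm) after 1 h RT dye loading, used for %activity and AC50 from titration series. Cells: Jurkat NFAT-β-lactamase/M1 line, treated with compound plus 1 uM carbachol for 5 h, 37 °C.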

A short description of assay [5]: Stat Signaling Pathway (AID 446; active means well fitted curve in either direction with a large enough effect, not every such curve was filed as active;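 further: ME-180 cervical cancer cells given 40 pM IL-6 alongside compound; SIE-controlled beta-lactamase reporter measured as 460/530 nm FRET emission ratio; on the % scale 0 is the no-effect control and ±100 the full control effect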). Particulars: ME-180 (cervical carcinoma) SIE beta-lactamase reporter, IL-6 stimulated, 5 h; at 7.69 µM (top of the series) unless noted. Put shortly:
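ME-180 cells carrying a SIE-driven beta-lactamase reporter are stimulated with 40 pM IL-6 for 5 h at 37C in the presence of compound. The 460/530 nm FRET substrate ratio is read after 2.5 h at RT. Data are normalised to 300 pM IL-6 and to 125 nM JAK inhibitor controls.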

For assay [6], the target named is Glucocorticoid receptor (Homo sapiens) (UniProt P04150). Nature of the assay: GR-GFP Redistribution (AID 450;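 active means compounds whose dose series gives a full or clear partial fitted curve of increased nuclear translocation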; further: potency means the concentration at half of the fitted maximal effect). The conditions noted are these: U2OS GR-GFP nuclear translocation, laser cytometry, 2 h.
The target is the same in assay [7]. Kind of assay: GR-EFC Redistribution (AID 451; calls by dose curve; further: potency means the concentration at half of the fitted maximal effect). Particulars: CHO-K1 GR-EFC translocation, beta-gal luminescence, 2 h. Put shortly: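 Translocation of GR-ED fusion to nuclear EA restores b-gal, read by luminescence after 1 h room-temperature detection. Engineered CHO-K1 biosensor cells, 1,000/well, exposed 2 h at 37 C to titrations up to 46 uM final.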
For assay [8], the target named is Mitogen-activated protein kinase 10 (Mus musculus) (UniProt Q61831). Kind of assay: JNK3 AlphaScreen Assay (AID 530; active means well fitted curve in either direction with a large enough effect, not every such curve was filed as active;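 further: kinase came from lysate of stimulated human HepG2 cells; signal reports phosphorylation of biotinylated GST-cJun 1-79 at Ser73 with 10 µM ATP; on the % scale 0 is the no-effect control and ±100 the full control effect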). In a few lines: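 Compound titrations were preincubated 15 minutes at room temperature with substrate, antibody and pre-activated JNK3-containing HepG2 lysate. Reactions were started with 10 uM ATP and stopped with EDTA-containing bead buffer for AlphaScreen detection.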
For orientation: In Alpha technology, singlet oxygen from a donor bead excites a nearby acceptor bead.

Assay [9] has as its target 3',5'-cyclic-AMP phosphodiesterase 4B (Homo sapiens) (UniProt Q07343). Nature of the assay: qHTS Assay for Inhibitors of PDE-IV (AID 607; active means well fitted activation curve with a large enough effect in the main read-out, with a control signal flat, not every such curve was filed as active; further: % of control where 0% means no effect). In a few lines: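 HEK293 ACTOne cells with CNG channel (1000/well), endogenous PDE4; membrane potential dye, compounds up to 22.9 uM final. Fluorescence Ex 535/Em 590; RO 20-1724 (100 uM final) as reference.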
For orientation: Quantitative high-throughput screening tests each substance at several concentrations.

Assay [10] in a line: qHTS Assay for Lipid Storage Modulators (AID 1519; calls by dose curve). Particulars: Drosophila S3 cells, BODIPY lipid droplet/cell ratio, laser cytometry, cells loaded with oleic acid; for activity change, negative = inhibition: at 57.5 µM (top of the series). Put shortly:
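Cells seeded at 5,000 per well were treated with compounds over a concentration series and loaded with oleic acid (400 uM, as added). Lipid droplet fluorescence (488 nm excitation, 500-530 nm channel) was read by laser-scanning cytometry and normalized to 20 uM Triacsin C.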

The target of assay [11] is Dual specificity protein kinase CLK4 (Homo sapiens) (UniProt Q9HAZ1). Nature of the assay: qHTS Assay for Inhibitors of CDC-like Kinase 4 (Kinase-Glo Assay) (AID 1770). Further: on the % scale 0 is the no-effect control and ±100 the full control effect; nearly all actives have a fitted effect of over 65% in size. Put shortly: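 Luminescent ATP-depletion read-out (Kinase-Glo) after 4.5 h room-temperature reaction of Clk4 (25 nM final) with RS peptide (100 uM) and ATP (1 uM), pH 7.5 Tris buffer with MgCl2 and DTT.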

For assay [12] the target is unchanged. Kind of assay: qHTS Assay for Inhibitors of CDC-like Kinase 4 (ADP-Glo Assay) (AID 1771). Further: on the % scale 0 is the no-effect control and ±100 the full control effect; nearly all actives have a fitted effect of over 70% in size. In a few lines: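 Luminescence from ADP-Glo reports ADP produced by 25 nM Clk4 acting on 100 uM RS repeat peptide with 1 uM ATP over 1 hr at room temperature; residual ATP is depleted before ADP is converted to ATP for detection.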
Assay [13] shares this target. Kind of assay: qHTS Assay for Inhibitors of CDC-like Kinase 4 (ADP-FP Assay) (AID 1795).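 Further: recombinant human CLK4 phosphorylating RS repeat peptide at 1 µM ATP; on the % scale 0 is the no-effect control and ±100 the full control effect; nearly all actives have a fitted effect of over 60% in size.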 Put shortly: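 Kinase activity was measured as ADP production using Transcreener orange tracer (4 nM) and ADP antibody (1 ug/mL) fluorescence polarization, with ADP calculated from a calibration curve. The 1 h reaction contained 6.25 nM Clk4, 1 uM ATP and 100 uM RS peptide at pH 7.5 with Mg2+.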

Assay [14] addresses Ubiquitin carboxyl-terminal hydrolase 1 (Homo sapiens) (UniProt O94782). Kind of assay: Inhibitors of USP1/UAF1: Pilot qHTS (AID 504865). Further: nearly all actives have a fitted effect of over 35% in size. Further: potency means the concentration at half of the fitted maximal effect. In a few lines: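 Deubiquitinase activity followed as kinetic rhodamine fluorescence release from 150 nM Ub-Rho. 1 nM USP1/UAF1 with compound, after 15 min room-temperature preincubation, in HEPES pH 7.8 buffer containing TCEP, EDTA, BSA and Tween-20.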

Assay [15] in a line: Primary qHTS for small molecule stabilizers of the endoplasmic reticulum resident proteome: Secreted ER Calcium Modulated Protein (SERCaMP) assay (AID 1508630). Further: on the % scale 0 is the no-effect control and ±100 the full control effect. In a few lines: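 GLuc-SERCaMP-expressing SH-SY5Y cells, pretreated 16 h with compound, are challenged with thapsigargin to empty ER calcium stores; after 4 h, coelenterazine is added directly to the medium and luminescence is imaged.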

Assay [16] deals with Cytochrome P450 3A4 (Homo sapiens) (UniProt P08684). Nature of the assay: qHTS Assay for Activators of Cytochrome P450 3A4 (AID 885). Further: nearly all actives have a fitted effect of over 65% in size. In a few lines: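 Human CYP3A4 (20 nM) with Luciferin-PPXE at 25 uM (its KM) in 200 mM KPO4; 10 min compound preincubation, then NADPH regeneration and 60 min reaction at RT. Luciferin read by luminescence; normalized to 57 uM ketoconazole full inhibition.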

In assay [17] the target is Rap guanine nucleotide exchange factor 3 (Homo sapiens) (UniProt O95398). Kind of assay: Confirmatory qHTS for agonist of cAMP-regulated guanine nucleotide exchange factor 3 (EPAC1) (AID 1645881).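 Further: EPAC1 catalysed release of BODIPY-GDP from Rap1B seen as fluorescence loss; 100% = effect of cAMP agonist control; nearly all actives have a fitted effect of over 75% in size.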
Assay [18] has as its target Rap guanine nucleotide exchange factor 4 (Homo sapiens) (UniProt Q8WZA2). Kind of assay: Confirmatory qHTS for antagonist of cAMP-regulated guanine nucleotide exchange factor 4 (EPAC2) (AID 1645885). Further: on the % scale 0 is the no-effect control and ±100 the full control effect; nearly all actives have a fitted effect of over 25% in size.
Where [19] appears, read: measured here: cell count channel max response.
Setting [20] is: measured here: lipid channel max response.

The structures appear in SMILES notation. Records with an inconclusive call do not appear. Calls of active or inactive are those of the source. Unless noted, the call rests on the fitted dose curve; in most records, active means well fitted curve in the direction sought with a large enough effect; inconclusive means small, poorly fitted or top-dose-only effect, or another doubt; inactive means no such curve, though single readings can be large; an effect the other way counts as inactive or inconclusive. A value given as a limit tells only on which side of the number the result lay.

Chain of 3',5'-cyclic-AMP phosphodiesterase 4B (Homo sapiens) (Q07343 whole entry, looked up): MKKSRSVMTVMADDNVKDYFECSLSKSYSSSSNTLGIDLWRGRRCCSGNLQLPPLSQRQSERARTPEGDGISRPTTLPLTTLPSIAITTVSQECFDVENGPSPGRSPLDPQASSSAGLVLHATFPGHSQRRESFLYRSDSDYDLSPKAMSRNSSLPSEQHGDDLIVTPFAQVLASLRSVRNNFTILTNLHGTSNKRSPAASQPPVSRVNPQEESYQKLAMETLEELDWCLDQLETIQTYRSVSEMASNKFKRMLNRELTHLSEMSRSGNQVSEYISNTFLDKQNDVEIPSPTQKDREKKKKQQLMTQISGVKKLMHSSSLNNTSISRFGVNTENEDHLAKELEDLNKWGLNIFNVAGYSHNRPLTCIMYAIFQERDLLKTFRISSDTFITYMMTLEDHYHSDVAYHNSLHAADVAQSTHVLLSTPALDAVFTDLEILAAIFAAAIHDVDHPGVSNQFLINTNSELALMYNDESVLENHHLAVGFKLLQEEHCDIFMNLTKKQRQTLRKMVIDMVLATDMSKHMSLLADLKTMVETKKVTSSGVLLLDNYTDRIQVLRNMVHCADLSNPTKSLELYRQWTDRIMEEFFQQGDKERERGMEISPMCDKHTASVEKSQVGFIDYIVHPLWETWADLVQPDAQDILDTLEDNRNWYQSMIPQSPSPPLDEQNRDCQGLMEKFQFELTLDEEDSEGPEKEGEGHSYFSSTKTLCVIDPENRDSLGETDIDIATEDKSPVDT
Chain of Dual specificity protein kinase CLK4 (Homo sapiens) (Q9HAZ1 whole entry, looked up): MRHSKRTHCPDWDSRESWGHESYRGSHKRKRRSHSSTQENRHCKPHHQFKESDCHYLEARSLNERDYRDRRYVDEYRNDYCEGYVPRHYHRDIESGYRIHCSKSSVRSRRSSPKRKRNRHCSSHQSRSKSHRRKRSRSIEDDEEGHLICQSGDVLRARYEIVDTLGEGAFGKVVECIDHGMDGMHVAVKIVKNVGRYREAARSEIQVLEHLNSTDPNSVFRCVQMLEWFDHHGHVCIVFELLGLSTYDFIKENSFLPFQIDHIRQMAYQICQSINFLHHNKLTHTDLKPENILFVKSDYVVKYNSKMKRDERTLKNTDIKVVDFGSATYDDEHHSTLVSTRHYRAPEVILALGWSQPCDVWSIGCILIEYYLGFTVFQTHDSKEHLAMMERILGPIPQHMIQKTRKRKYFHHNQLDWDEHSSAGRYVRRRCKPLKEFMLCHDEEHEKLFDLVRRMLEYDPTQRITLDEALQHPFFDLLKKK
Chain of Glucocorticoid receptor (Homo sapiens) (P04150 whole entry, looked up, the tested form may be a part): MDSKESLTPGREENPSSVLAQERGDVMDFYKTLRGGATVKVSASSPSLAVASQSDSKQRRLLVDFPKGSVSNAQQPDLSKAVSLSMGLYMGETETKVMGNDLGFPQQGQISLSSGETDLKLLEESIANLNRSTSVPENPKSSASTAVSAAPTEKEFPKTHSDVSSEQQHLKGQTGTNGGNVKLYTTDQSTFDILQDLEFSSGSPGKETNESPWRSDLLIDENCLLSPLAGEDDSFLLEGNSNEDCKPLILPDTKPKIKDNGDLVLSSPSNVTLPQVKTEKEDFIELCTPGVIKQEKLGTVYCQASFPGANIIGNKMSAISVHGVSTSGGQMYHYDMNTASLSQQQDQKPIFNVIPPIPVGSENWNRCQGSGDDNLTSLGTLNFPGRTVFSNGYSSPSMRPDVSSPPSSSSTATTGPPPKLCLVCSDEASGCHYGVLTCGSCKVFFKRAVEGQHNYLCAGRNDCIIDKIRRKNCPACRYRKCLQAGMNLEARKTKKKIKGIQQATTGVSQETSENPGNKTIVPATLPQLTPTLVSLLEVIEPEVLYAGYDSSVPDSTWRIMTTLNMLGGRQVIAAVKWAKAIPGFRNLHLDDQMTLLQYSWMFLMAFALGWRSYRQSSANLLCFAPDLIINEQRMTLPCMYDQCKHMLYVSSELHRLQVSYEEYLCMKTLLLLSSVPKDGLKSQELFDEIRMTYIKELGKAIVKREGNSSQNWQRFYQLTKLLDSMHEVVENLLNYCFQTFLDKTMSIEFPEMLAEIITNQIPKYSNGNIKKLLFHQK
Chain of Ubiquitin carboxyl-terminal hydrolase 1 (Homo sapiens) (O94782 whole entry, looked up): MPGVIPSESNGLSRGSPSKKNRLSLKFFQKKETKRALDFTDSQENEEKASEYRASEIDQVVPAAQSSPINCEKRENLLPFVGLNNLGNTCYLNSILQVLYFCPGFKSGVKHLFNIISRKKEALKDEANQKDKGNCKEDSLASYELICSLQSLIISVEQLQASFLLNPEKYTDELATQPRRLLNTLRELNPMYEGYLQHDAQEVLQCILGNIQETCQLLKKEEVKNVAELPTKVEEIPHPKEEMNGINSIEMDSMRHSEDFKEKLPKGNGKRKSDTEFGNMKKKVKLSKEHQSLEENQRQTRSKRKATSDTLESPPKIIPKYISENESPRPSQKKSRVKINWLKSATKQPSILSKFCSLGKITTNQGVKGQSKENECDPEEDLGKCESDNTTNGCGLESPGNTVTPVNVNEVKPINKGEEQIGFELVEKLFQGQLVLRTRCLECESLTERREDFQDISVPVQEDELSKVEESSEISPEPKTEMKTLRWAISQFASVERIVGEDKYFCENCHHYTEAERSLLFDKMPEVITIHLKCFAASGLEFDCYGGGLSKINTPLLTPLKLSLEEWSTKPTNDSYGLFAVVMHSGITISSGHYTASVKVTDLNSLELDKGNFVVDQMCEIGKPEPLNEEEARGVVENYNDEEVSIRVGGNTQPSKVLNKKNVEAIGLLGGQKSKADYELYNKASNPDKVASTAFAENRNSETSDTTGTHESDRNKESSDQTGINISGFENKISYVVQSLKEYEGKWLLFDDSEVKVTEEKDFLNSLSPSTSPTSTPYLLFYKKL
Chain of Lysosomal acid glucosylceramidase (Homo sapiens) (P04062 whole entry, looked up): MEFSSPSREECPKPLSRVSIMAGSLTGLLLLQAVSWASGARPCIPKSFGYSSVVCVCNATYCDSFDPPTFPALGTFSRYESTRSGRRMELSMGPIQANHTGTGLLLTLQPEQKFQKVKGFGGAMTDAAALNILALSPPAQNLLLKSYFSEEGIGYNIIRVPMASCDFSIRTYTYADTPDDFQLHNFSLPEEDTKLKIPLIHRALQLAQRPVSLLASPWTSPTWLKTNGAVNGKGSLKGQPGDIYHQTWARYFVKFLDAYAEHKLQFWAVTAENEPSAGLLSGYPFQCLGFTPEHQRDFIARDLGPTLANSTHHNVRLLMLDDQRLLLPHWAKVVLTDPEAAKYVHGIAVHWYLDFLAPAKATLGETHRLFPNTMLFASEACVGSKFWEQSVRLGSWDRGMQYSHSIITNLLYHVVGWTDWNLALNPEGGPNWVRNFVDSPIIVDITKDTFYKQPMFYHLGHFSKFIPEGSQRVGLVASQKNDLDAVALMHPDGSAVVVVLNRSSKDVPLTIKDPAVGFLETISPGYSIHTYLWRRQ
Chain of Cytochrome P450 1A2 (Homo sapiens) (P05177 whole entry, looked up): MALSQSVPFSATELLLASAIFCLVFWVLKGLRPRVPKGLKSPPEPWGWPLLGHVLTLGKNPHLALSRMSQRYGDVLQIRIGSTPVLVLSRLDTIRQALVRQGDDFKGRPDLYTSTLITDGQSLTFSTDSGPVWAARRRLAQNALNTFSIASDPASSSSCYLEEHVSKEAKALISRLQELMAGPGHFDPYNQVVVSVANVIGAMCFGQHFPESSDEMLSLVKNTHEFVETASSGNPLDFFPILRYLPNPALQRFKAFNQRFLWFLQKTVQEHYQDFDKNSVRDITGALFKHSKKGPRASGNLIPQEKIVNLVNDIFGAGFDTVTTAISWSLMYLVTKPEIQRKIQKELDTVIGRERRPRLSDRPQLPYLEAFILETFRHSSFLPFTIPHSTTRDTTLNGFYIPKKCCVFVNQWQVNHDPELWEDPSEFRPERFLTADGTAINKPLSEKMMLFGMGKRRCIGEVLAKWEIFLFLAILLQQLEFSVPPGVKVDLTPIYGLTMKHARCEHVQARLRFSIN
Chain of Rap guanine nucleotide exchange factor 4 (Homo sapiens) (Q8WZA2 whole entry, looked up): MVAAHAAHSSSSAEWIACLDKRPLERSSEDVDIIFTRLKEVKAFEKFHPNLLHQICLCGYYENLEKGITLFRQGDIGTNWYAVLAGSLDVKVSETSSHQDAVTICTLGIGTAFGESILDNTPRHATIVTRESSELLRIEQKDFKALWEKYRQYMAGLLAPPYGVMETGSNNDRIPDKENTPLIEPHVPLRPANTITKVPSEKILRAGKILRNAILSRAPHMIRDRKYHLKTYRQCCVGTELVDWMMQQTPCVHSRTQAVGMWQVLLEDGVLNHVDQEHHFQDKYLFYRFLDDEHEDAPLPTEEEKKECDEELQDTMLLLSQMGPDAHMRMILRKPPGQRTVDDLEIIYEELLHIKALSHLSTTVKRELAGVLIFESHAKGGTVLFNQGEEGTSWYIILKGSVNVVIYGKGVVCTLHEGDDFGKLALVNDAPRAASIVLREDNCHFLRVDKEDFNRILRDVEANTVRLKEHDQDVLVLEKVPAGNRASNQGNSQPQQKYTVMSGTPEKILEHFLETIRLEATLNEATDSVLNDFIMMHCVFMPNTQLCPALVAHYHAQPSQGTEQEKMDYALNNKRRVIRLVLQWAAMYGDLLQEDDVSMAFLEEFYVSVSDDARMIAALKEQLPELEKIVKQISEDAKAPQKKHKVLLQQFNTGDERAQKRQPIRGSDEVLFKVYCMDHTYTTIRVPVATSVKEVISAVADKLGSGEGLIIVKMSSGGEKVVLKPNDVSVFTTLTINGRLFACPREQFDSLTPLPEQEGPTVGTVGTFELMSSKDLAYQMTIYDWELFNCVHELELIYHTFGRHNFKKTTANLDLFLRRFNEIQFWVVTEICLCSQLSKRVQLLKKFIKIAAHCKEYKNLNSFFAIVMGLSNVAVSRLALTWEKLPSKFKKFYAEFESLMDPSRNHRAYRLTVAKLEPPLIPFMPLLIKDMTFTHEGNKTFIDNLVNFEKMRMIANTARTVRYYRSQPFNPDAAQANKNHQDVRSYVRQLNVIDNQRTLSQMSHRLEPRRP

For `Cc1nc2cnc(Nc3ccccc3)nc2n(CCC#N)c1=O`, the Potency in [1] was > 11.4 µM (inactive); in assay [3], 0.631 µM (active); in [6], > 9.22 µM (inactive); in assay [7], > 46 µM (inactive). Moreover, the activity change, negative = inhibition in assay [2] is -11.3% (inactive); in [4] it was -3.1% (inactive); in assay [10] it was -7.58% (inactive). Besides, in [5], the activity, negative = inhibition was -19.6% (inactive). Moreover, the compound was called inactive in assay [8]. Besides, the Potency entry in assay [9], in assay [11], in assay [12], in assay [13], in assay [14] and in assay [15] was “inactive” throughout. Also, the max response in assay [10] (setting [19]) was -11.1%; in assay [10] (setting [20]), -20.1%.

As to `COc1cccc(Cn2c(=O)c(-c3cn(C)c4ccccc34)nc3cnc(N4CCNCC4)nc32)c1`, the Potency in [1] is > 11.4 µM (inactive); in [3], 15.8 µM (active); in [7], > 46 µM (inactive); in [14], 14.1 µM (active). Further, the Potency result in [9], in [16], in assay [11], in assay [12], in assay [13] and in assay [15] was “inactive” throughout. Further, the Potency entry in [18] was “inactive”. Besides, the activity change, negative = inhibition in [10] was 5.92% (inactive). Besides, the max response in assay [10] (setting [19]) amounted to 13.9%; in [10] (setting [20]), 20.8%. The compound was called inactive in assay [17].

With `Cn1cc(-c2nc3cncnc3n(Cc3ccc(F)cc3)c2=O)c2ccccc21`, the Potency is > 11.4 µM (inactive) in assay [1], 1.26 µM (active) in assay [3], > 9.22 µM (inactive) in assay [6] and > 46 µM (inactive) in assay [7]. Also, the activity change, negative = inhibition was -19.3% (inactive) in [2], -18.4% (inactive) in [4] and 6.13% (inactive) in assay [10]. In addition, in assay [5], the activity, negative = inhibition is -7.96% (inactive). Besides, the outcome in [8] was inactive. Besides, the max response was determined as 15.3% in assay [10] (setting [19]) and 20.1% in assay [10] (setting [20]). Also, the Potency entry in assay [11], in assay [12], in assay [13], in assay [14] and in [15] was “inactive” throughout.

For `O=c1c(-c2ccccc2)nc2cnc(N3CCOCC3)nc2n1C1CC1`, the Potency in assay [1] is > 11.4 µM (inactive); in [3] it was 3.16 µM (active); in [6], > 9.22 µM (inactive); in assay [7], > 46 µM (inactive). For the same compound, the activity change, negative = inhibition in assay [2] was -9.27% (inactive); in [4], -1.33% (inactive); in [10] it was -1.42% (inactive). Besides, the activity, negative = inhibition in [5] is -7.68% (inactive). Moreover, the result in assay [8] was inactive. For the same compound, the Potency result in [9], in assay [11], in [12], in assay [13], in [14] and in assay [15] was “inactive” in each case. For the same compound, the max response in assay [10] (setting [19]) is 1.76%; in assay [10] (setting [20]) it was -1.06%.

As for `CN(C)c1ncc2nc(-c3cccs3)c(=O)n(CCC#N)c2n1`, the Potency in [1] is > 11.4 µM (inactive); in [6] it was > 9.22 µM (inactive); in [7], > 46 µM (inactive). Further, the activity change, negative = inhibition in assay [2] is 0.25% (inactive); in assay [4] it was -7.03% (inactive); in [10], 5.59% (inactive). Besides, in assay [8], the compound was classed as inactive. For the same compound, the Potency entry in assay [9], in assay [11], in assay [12], in assay [13], in [14] and in [15] was “inactive” throughout. Besides, the Potency result in [18] is “inactive”. Moreover, the values for the max response in [10] (setting [19]) and in assay [10] (setting [20]) were 20.3% and 26.4%, respectively.
